# Source: PubChem BioAssay
# CASP6 VEID inh – caspase-6 (human) enzyme inhibition; P55212; purified caspase-6, Z-VEID-R110 cleavage fluorescence; inhibition, % at 12.5 µM; hit rate 0.53% among 350,000; AID 686996;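 active = mean inhibition across replicates at least about 35%, with every replicate also reaching that limit, limit read from the data; inconclusive = only one of the two criteria met; inactive = neither criterion met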
# miR-122 sensor – inhibitors of miR-122 in Huh7 cells; hit rate 0.3% among 340,000; Huh7 miR-122 Renilla luciferase sensor, 48 h; neutral wells = 0, positive control = 100; activation (reporter increase), % at 12.5 µM;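 active = mean replicate activation score at least 90 and every replicate individually at or above 90; inconclusive = only one of the two criteria met; inactive = neither criterion met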;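 also: higher luciferase means less miR-122 activity so hits act as miR-122 inhibitors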
# MLL AF4-AF9 inh – inhibitors of human MLL-AF4/AF9 interaction; P42568; AlphaScreen, biotin-AF4 peptide binding to FLAG-AF9; inhibition, % at 10 µM; hit rate 0.47% among 350,000;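 active = every replicate reaching a set inhibition limit, whatever the replicate mean, cut at about 25% in these data; inconclusive = mean inhibition reaches that limit but some replicates miss it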
# Target sequence (P42568 whole entry, looked up): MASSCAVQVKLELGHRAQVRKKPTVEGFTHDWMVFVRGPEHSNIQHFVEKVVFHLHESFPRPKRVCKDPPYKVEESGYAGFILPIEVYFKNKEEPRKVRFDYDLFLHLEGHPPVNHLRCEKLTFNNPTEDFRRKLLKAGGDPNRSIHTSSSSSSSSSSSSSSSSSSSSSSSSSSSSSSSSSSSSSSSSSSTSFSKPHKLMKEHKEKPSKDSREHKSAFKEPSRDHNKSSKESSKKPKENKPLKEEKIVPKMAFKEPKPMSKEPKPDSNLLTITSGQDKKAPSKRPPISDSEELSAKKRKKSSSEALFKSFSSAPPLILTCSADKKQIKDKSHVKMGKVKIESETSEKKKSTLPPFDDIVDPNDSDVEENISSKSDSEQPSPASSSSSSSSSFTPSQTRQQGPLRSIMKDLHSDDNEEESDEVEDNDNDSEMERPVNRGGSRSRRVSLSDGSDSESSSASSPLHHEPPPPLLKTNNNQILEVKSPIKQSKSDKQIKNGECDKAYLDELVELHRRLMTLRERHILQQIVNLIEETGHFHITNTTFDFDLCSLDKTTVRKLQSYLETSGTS
# NSD2 inh – blocks human histone methyltransferase NSD2. inhibition, % at 12.5 µM. NSD2 peptide methylation, AlphaScreen, 120 min. hit rate 0.54% among 310,000; in the data active = inhibition above about 50%
# RAD52 inh – RAD52 (human) annealing inhibition. P43351. recombinant RAD52 DNA annealing, FRET fluorescence. inhibition, % at 18.7 µM. hit rate 0.46% among 360,000. AID 651710;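 active = every replicate showing at least 50% inhibition; inconclusive = mean inhibition at least 50% but not in every replicate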
# DNA binder FP – binds DNA, flagging false RAD52 inhibitor hits; AC50, µM; hit rate 8% among 1,000; Salmon sperm DNA/acridine orange FP displacement, DNA binding; shares compounds with RAD52 inh;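 active = fitted half-maximal concentration for signal loss at or below twice the highest dose tested, in every separate run, actives reach about 64 µM in these data; inconclusive = runs disagree, or flat partial signal loss, or poor fit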
# A number is an active result; 0 = inactive; ? = inconclusive; - = no result shown; ! = a repeat was not active. In the library only some 1.5% were active in any assay of this set; here they are far more common.
SMILES,CASP6 VEID inh,miR-122 sensor,MLL AF4-AF9 inh,NSD2 inh,RAD52 inh,DNA binder FP
CO[C@H]1CN(C)C(=O)c2cc(NC(=O)Nc3ccc(Cl)c(Cl)c3)ccc2OC[C@@H](C)NC[C@@H]1C,-,0,-,-,0,-
C[C@H]1CN([C@@H](C)CO)C(=O)c2cc(-c3ccc(C#N)cc3)cnc2O[C@@H]1CN(C)CC1CCCCC1,0,0,0,-,0,-
CCNC(=O)Nc1ccc2c(c1)C(=O)N(C)[C@H]1CC[C@H](CC(=O)NCCOC)O[C@@H]1CO2,0,0,0,-,0,-
Oc1cccc(Nc2c3ccccc3nc3ccccc23)c1,0,0,0,0,81.8,?
COc1ccc(Nc2c3ccccc3nc3ccccc23)cc1,0,-,0,0,73.2,10.6µM
c1cncc(Nc2c3ccccc3nc3ccccc23)c1,0,0,0,0,59.1,0
Cc1ccc(S(=O)(=O)N(C)C[C@H]2Oc3ccc(NC(=O)Nc4c(C)noc4C)cc3C(=O)N([C@@H](C)CO)C[C@H]2C)cc1,0,0,0,-,0,-
CCN(CC)CCCN(C(=O)c1ccco1)c1nc(-c2ccc(Cl)cc2)cs1,0,0,26,0,79,0
CCCCCc1ccc(OCCCC[n+]2ccc(C)cc2)c(CCCCC)c1,0,-,?,0,66,0
C/C=C/c1ccc([C@@H]2[C@@H](CN(C)C(=O)CC3CC3)N(C(=O)C3CC3)[C@H]2CO)cc1,-,0,-,-,-,-
COc1ccc(S(=O)(=O)N2C[C@H](O)COC[C@@H]3O[C@@H](CC(=O)NCc4ccc(Cl)c(Cl)c4)CC[C@H]32)cc1,0,0,0,-,0,-
COc1ccc(-c2nc(C(=O)NCCCN3CCOCC3)cc3c2[nH]c2ccccc23)cc1OC,0,0,0,-,83,0
CO[C@@H]1CN(C)C(=O)c2ccc(NC(=O)NC(C)C)cc2OC[C@H](C)N(C(=O)NC(C)C)C[C@H]1C,0,0,0,-,0,-
Cn1c2ccccc2c2cc(/C=N/NC(=O)c3cc(O)cc(O)c3)ccc21,0,0,0,0,0,-
Cc1ccc(C(=O)N/C(=C\c2ccc(-c3cccc([N+](=O)[O-])c3)o2)C(=O)NCCCN(C)C)cc1,0,0,0,0,67,0
CN1CCc2cccc3c2[C@H]1Cc1ccc(O)c(O)c1-3,0,0,29.3!,-,90.3!,0
COc1cc2ccccc2cc1C(=O)N1CCN(C(C)=O)CC1,0,-,0,0,0,-
O=C(c1ccccc1F)N1CC[C@@H]2[C@H]1c1cc(-c3cccc(F)c3)ccc1N[C@@H]2CO,-,0,0,-,-,-
CCn1c(SCC(N)=O)nc2sc3c(c2c1=O)CCN(C)C3,0,0,0,0,56,0
CN(C)CCCNc1nc2cc(-c3cnn(Cc4ccccc4)c3)sc2c(=O)n1C,0,0,0,0,59,0
CCc1nc2ccc(C(=O)Nc3cc(-c4ccccc4)ccc3OC)cn2c1N(CCN(C)C)CC1CC1,0,0,29.8,0,62.5,0
Cc1ccc2nc(N=C(N)N)nc(C)c2c1,0,-,0,0,51.5,0
C[C@H](CO)N1C[C@H](C)[C@H](CN(C)CC2CCCCC2)Oc2ccc(NC(=O)CCCN(C)C)cc2CC1=O,0,0,0,-,0,-
CN(C)CCCNc1nc2cc(-c3ccc4c(ccn4C)c3)sc2c(=O)n1C,0,0,0,0,96,0
Nc1ccc(NC(=O)CCN2CCOCC2)cc1,0,-,0,0,59.6,0
SMILES,CASP6 VEID inh,miR-122 sensor,MLL AF4-AF9 inh,NSD2 inh,RAD52 inh,DNA binder FP
COC(=O)c1c(NC(=O)c2ccco2)sc2c1CCC2,-,0,-,0,-,-
CCSc1nnc(Nc2ccc(C)cc2)s1,-,0,-,0,-,-
COc1ccc(-c2cc(NC=O)c3ncc(-c4cccc(OC)c4)n3c2)cc1,0,0,0,0,0,-
COc1ccc(NC(=O)Nc2ccc3c(c2)C(=O)N([C@@H](C)CO)C[C@@H](C)[C@@H](CN(C)Cc2ccc(-c4ccccc4)cc2)O3)cc1,0,0,0,-,0,-
Cc1noc(C)c1NC(=O)Nc1ccc2c(c1)C(=O)N([C@H](C)CO)C[C@H](C)[C@H](CN(C)S(=O)(=O)c1ccccc1)OCCCC[C@@H](C)O2,0,0,0,-,0,-
CN(C)CCNC(=O)c1cccc(-c2cnc3c(NC=O)cc(-c4cccc(F)c4)cn23)c1,0,0,0,0,91,0
Cc1cccc(-c2nc(NCCCN(C)C)c3ccccc3n2)c1,0,0,0,0,83.6,0
